Screens deposited in PubChem by several laboratories.
An excerpt weighted towards active compounds, which were near 0.61% of everything screened.
ugtP null kill = kills S. aureus RN4220 lacking UgtP. growth inhibition, % (concentration not given with the values). S. aureus RN4220 ugtP deletion, OD600 growth, 16 h. 330,000 tested, 0.54% active; in the data active means growth inhibition above about 68%;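 further: plate controls were untreated wells for no effect and antibiotic for full effect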
Sa RN4220 lethal = S. aureus RN4220 growth inhibition; 330,000 tested, 0.33% active; AID 1259311; inhibition, % (no concentration beside the values); OD600, 16 h; in the data active means inhibition above about 85%;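 further: plate controls were untreated cells for no effect and reference antibiotic for full effect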
Mtb hypoxia inh = Mtb hypoxia fluorescent reporter inhibition; AID 1159583; M. tuberculosis hypoxia-regulated fluorescent reporter, fluorescence; fluorescence inhibition, % (test concentration not listed); 300,000 tested, 0.1% active; in the data active means fluorescence inhibition mostly above about 23%, no sharp cut-off; inactive means mostly below about 17%
Mtb betalactam = beta-lactam sensitization of Mtb H37Rv | M. tuberculosis H37Rv growth with meropenem, percent inhibition | inhibition, % at 25 µM | 330,000 tested, 0.27% active | AID 434955; call rule not given here;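 further: growth measured after seven days incubation then overnight dye step; 0% = bacteria only wells and 100% = bacteria with antibiotic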
* marks the source's active call; other numbers are inactive results; . = no result shown; + = active, no number; ! = not active in a repeat.

SMILES	ugtP null kill	Sa RN4220 lethal	Mtb hypoxia inh	Mtb betalactam
Cc1c(Cl)ccc2c(C(O)CBr)cc(-c3ccccc3)nc12 (configuration not stated)	96.2*	41.4	19.7	.
COc1ccccc1CNc1nc2nc(C)c(Cl)c(=O)n2[nH]1	1.2	0.0	0.4	6.9
CC(C)C[C@@H]1CN=C(N)N1C[C@@H]1CCCN1C[C@H](C)N1C[C@@H](Cc2ccccc2)N(CCc2ccc(Cl)c(Cl)c2)C1=N	.	.	.	99.6
FC(F)(F)c1cccc(NC(=S)Nc2ccc(Cl)c(Cl)c2)c1	100.6*	100.8*	10.0	95.0
Cc1ccc(C)c(NS(=O)(=O)c2ccc3c(c2)NC(=O)CCS3)c1	27.9	64.9	14.9	-3.1
COc1cc(N=Nc2ccc3ccccc3c2)ccc1O	93.7*	6.3	-3.5	89.0
CCc1ccc(C(c2ccc(CC)cc2)C(Cl)Cl)cc1	.	.	.	7.6
NC(=NCCCCCCN=C(N)N=C(N)Nc1ccc(Cl)cc1)N=C(N)Nc1ccc(Cl)cc1	100.4*	99.8*	.	.
CC1(c2ccccc2)CC(C)(C)N2C(=O)C(=C3SC(=S)NC3=O)c3cccc1c32 (configuration not stated)	100.1*	100.4*	4.7	.
COC(=O)C1=C(C)N(CC2CCCO2)C(=O)/C1=C\c1ccc(O)cc1 (configuration not stated)	6.0	1.4	.	-0.6
CC1CN(C(C)CO)C(=O)c2cccc(NC(=O)c3ccncc3)c2OC1CN(C)S(C)(=O)=O (configuration not stated)	1.6	3.8	11.1	.
CCN1CCN(c2cc(SC(C)C)nc(-c3ccc(OC)cc3)n2)CC1	92.9*	-3.4	14.1	.
Cn1cnc([N+](=O)[O-])c1S(=O)(=O)Oc1cccc2ccccc12	91.1*	52.4	.	.
Cc1ccn2c(C=NOCc3cccc(F)c3)c(-c3ccc(Cl)cc3)nc2c1	-22.2	-10.1	.	.
CC1CN=C(N(C)C)N1CCC1CCCCC1 (configuration not stated)	-0.7	3.9	11.9	.
CCOc1ccc(C=NNC(=O)C(C)N(c2ccc(OC)cc2)S(C)(=O)=O)cc1OCC (configuration not stated)	4.6	4.7	-0.2	.
O=C(NCc1cccc(Cl)c1)c1ccc(CS(=O)Cc2ccc(Cl)cc2)o1 (configuration not stated)	4.4	0.2	1.4	0.9
O=C(c1ccc(CS(=O)Cc2ccc(Cl)cc2)o1)N1CCN(c2ccc(F)cc2)CC1 (configuration not stated)	90.0*	-3.8	6.6	3.8
CCn1cc(C(=O)NCc2ccccc2)c(=O)c2cc(F)c(N3CCN(C(=O)c4ccco4)CC3)cc21	39.9	27.1	.	99.0
CC(C)(C)OC(=O)NN=C(c1ccc(O)cc1)c1ccc(O)cc1	98.7*	99.2*	11.3	-5.5
CC(CC(=O)Nc1ccc(F)cc1)=NNC(=O)c1ccccn1	4.2	6.1	15.5	.
O=C(NN=Cc1ccccc1)c1ccc(OCc2ccccc2)cc1	6.7	3.1	8.7	.
CC[n+]1ccc(/C=C/c2ccc(N(C)C)cc2)c2ccccc21	95.5*	92.3*	16.9	.
CC(C)(C)OC(=O)NN=Cc1ccc(C(=O)O)cc1	6.3	5.0	12.3	.
Cc1ccc(Oc2ncccc2C=NOCc2ccc(Cl)cc2Cl)cc1	69.7	-13.9	.	.
SMILES	ugtP null kill	Sa RN4220 lethal	Mtb hypoxia inh	Mtb betalactam
NS(=O)(=O)c1ccc(NC(=S)NC(=O)/C=C/c2cccs2)cc1	+	83.4	0.2	3.9
CC(C)CC1CN=C(N)N1CC1CCCN1CC(C)N1CC(Cc2ccccc2)N(CCc2ccc(Cl)c(Cl)c2)C1=N (configuration not stated)	100.5*	100.8*	91.5*	.
O=C1NCC(Cc2cccc3ccccc23)N(CCC23CC4CC(CC(C4)C2)C3)C1=O (configuration not stated)	12.2	2.8	13.3	.
CCN1C(=Cc2ccc3ccccc3[n+]2CC)Sc2cc(C)ccc21	100.2*	100.8*	.	.
CC1(C)S[C@@H]2[C@H](NC(=O)COc3ccccc3)C(=O)N2C1C(=O)OCC1CCCCC1 (some centres not stated)	100.1*	98.7*	1.0	18.8
O=C(C=Cc1cccc([N+](=O)[O-])c1)c1ccc([N+](=O)[O-])o1	99.8*	100.4*	.	.
CCc1ccccc1NCC(=O)Nc1ccc(Cl)c(C(F)(F)F)c1	89.5*	83.5	3.0	4.8
COC(=O)c1ccc(-c2ccco2)n1Cc1ccccc1Cl	85.3*	-1.4	13.2	-0.5
CC(C)=CCc1c2c(c3occ(-c4ccc(O)cc4)c(=O)c3c1O)C=CC(C)(C)O2	100.0*	99.5*	.	26.5
CCN1/C(=C/c2ccc3cccc(C)c3[n+]2CC)Sc2ccccc21	99.6*	99.6*	.	99.8
